# Experimental data reported in PubChem BioAssay.
# System: Rat fibroblasts (CREF)
# Test: inhibition of PEG-3 promoter-driven reporter – cell-based, HeLa, luciferase, CREF/GAPDH counter-screen panel, dose response (AID 624167)
# Conditions: CREF/GAPDH counter-screens; run 2, dose range 1, at 100 µM (top of the series)
row,SMILES,inhibition [%]
1,COc1ccc(NC(=O)c2cc(-c3ccccn3)nc3ccccc23)cc1S(=O)(=O)N(C)C,-6.75
2,CCOc1ccc2nc(NC(=O)c3ccccn3)sc2c1,83.4
3,Cc1c(C)c2ccc(OCC(=O)Nc3ccccn3)c(C)c2oc1=O,97.8
4,N=c1n(CC(=O)c2ccc([N+](=O)[O-])cc2)c2ccccc2n1Cc1ccc(Cl)cc1,99.4
5,CCCOc1ccc2cc(-c3ccccn3)c(=O)oc2c1,95.4
6,Cc1nc(SCC(=O)Nc2nc3ccccc3s2)c(C#N)c(C)c1C,97
7,O=C(Nc1ccccc1C(=O)Nc1nnc(C(F)(F)F)s1)c1ccccc1,11.8
8,CCCC(=O)NC(c1ccc(OC)cc1)c1ccc2cccnc2c1O (centres undefined),99.5
9,Cc1cc(N2CCN(C)CC2)ccc1NC(=O)c1c2c(nc3ccccc13)CCN(Cc1ccccc1)C2,99.8
10,O=[N+]([O-])c1ccc(S(=O)(=O)c2ccccc2)nc1,98.6
11,Cc1cc(C)c(C)c(S(=O)(=O)N2CCN(C(=O)c3cc(=O)[nH]c4ccccc34)CC2)c1C,90.5
12,O=C(NCCc1ccccc1)c1ccc2c(c1)OCO2,93.7
13,O=C(NCCc1ccccc1)c1ccc2c(c1)OCCCO2,99.5
14,NC1=C(Br)C(=O)c2ncccc2C1=O,98.6
15,CCOc1ccc(NC(=O)Nc2cccc(C(=O)O)c2)cc1,94.1
16,CCC(=O)NC(c1cccs1)c1cc(Cl)c2cccnc2c1O (centres undefined),97.6
17,COc1ccc(C(=O)Nc2nc3ccccc3s2)c(OC)c1,97.7
18,CCCCC(=O)NC(c1ccccc1OC)c1ccc2cccnc2c1O (centres undefined),5.38
19,Cc1ccc(-c2nc(-c3ccccn3)no2)cc1Cl,99.4
20,COc1ccc(-c2cc3nc(C)n(N)c(=O)c3s2)cc1,98.9

row,SMILES,inhibition [%]
1,O=C(Nc1ccc(Cc2ccncc2)cc1)c1ccc([N+](=O)[O-])o1,99.5
2,COc1ccc2c(c1)sc1nc(-c3ccccc3)cn12,98.5
3,COc1ccc(/C=C2\SC(=S)N(CCCC(=O)NNC(=O)c3ccccc3O)C2=O)cc1,43.3
4,COC(=O)C1C=CC(OC2OC(COC(C)=O)C(OC(C)=O)C(OC(C)=O)C2OC(C)=O)n2c(=O)n(-c3ccccc3)c(=O)n21 (centres undefined),99.1
5,O=C(O)c1ccc(N/N=C/c2ccc(OC(=O)c3cccc(Cl)c3)cc2)cc1,40
6,Brc1ccc(N=Nc2ccc3ccccc3n2)cc1,96.3
7,CCSc1nc2ccccc2n1C(=O)/C=C\c1ccc(OC)c(OC)c1,91.8
8,CC(C)Cc1ccc(C(C)C(N)=NCCc2ccccc2)cc1 (centres undefined),99.2
9,O=c1c2ccccc2cnn1-c1nc2ccccc2[nH]1,100
10,Brc1ccc(N/N=C(/N=Nc2nn[nH]n2)c2ccccc2)cc1,70
11,Cc1c([N+](=O)[O-])cc(N2C(=O)C=CC2=O)cc1[N+](=O)[O-],100
12,COC1CC(C)C(OC)c2cc(O)cc(c2O)NC(=O)C(C)=CC=CC(C)C(OC(N)=O)C(C)=CC(C)C1OC (centres undefined),98.6
13,COC(=O)c1c(N)sc(C(=O)NCCc2ccccc2)c1C,92.9
14,CN=c1scc(-c2cccs2)n1/N=C/c1ccccc1O,97.1
15,Cc1nn(-c2nc3ccccc3[nH]2)c(=O)c2ccccc12,101
16,Cc1ccsc1/C=N/Nc1cccc(C(=O)O)c1,42.9
17,CC(=O)c1sc2c(c1OC(=O)c1ccc(Cl)cc1Cl)c(=O)n(-c1ccccc1)c(=S)n2-c1ccccc1,61.6
18,CN(C)c1ccc(/C=C/c2nc3ccccc3s2)cc1,94.9
19,CC(=O)N1CCCC(c2cc(C(=O)Nc3ccccc3)no2)C1 (centres undefined),92
